Measurements as given in PubChem BioAssay (Tox21).
“And” between values parts separate entries of the source, which are not always exact repeats. Identical values can stand only once. Results filed as inconclusive are left out. The source made the active and inactive calls. Unless noted, calls come from the whole dose curve; as a rule, active = well fitted curve in the direction sought with a large enough effect in the repeat runs; inconclusive = weak or mixed curves; inactive = no such curve, though single readings can be large; an effect the other way counts as inactive or inconclusive.

Legend:
[1] = qHTS assay to identify small molecule antagonists of the peroxisome proliferator-activated receptor delta (PPARd) signaling pathway - cell viability counter screen (AID 743213); note: nearly all actives have a fitted effect of over 50% in size; note: potency is the fitted concentration of half-maximal effect
In short: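 Viability counter-screen, qHTS format: PPARd-bla HEK293H, L165041 300 nM final, 17 h compound exposure at 37 C, CellTiter-Glo luminescence after 30 min RT.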

[2] = molecular target: Peroxisome proliferator-activated receptor delta (Homo sapiens) (UniProt Q03181); experiment: qHTS assay to identify small molecule antagonists of the peroxisome proliferator-activated receptor delta (PPARd) signaling pathway (AID 743215; active = well fitted inhibition curve with a large enough effect in the signal ratio in the repeat runs, not every such curve was filed as active; the % refers to the signal ratio;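 note: cells stimulated with agonist L165041 at 300 nM final during compound exposure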; note: potency is the fitted concentration of half-maximal effect)
Peroxisome proliferator-activated receptor delta (Homo sapiens), sequence (Q03181 whole entry, looked up): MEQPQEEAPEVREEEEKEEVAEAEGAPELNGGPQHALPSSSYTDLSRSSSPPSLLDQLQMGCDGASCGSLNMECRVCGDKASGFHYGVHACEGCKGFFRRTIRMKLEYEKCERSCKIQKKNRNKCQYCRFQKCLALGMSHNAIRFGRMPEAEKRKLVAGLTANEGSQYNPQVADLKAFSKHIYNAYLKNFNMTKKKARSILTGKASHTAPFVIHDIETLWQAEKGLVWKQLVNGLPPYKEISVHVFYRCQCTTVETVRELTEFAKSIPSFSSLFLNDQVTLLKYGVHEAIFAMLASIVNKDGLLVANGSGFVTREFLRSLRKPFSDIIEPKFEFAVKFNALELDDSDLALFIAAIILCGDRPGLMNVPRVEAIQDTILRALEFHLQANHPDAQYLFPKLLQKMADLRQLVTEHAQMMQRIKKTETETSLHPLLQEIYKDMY
In short: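 Fluorescence from cleaved LiveBLAzer B/G FRET substrate (2 h, room temperature) reports PPARd-driven beta-lactamase in HEK293H UAS-bla cells. Cells had been treated 17 h at 37 C with compound plus 300 nM final L165041.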

[3] = molecular target: Bile acid receptor (Homo sapiens) (UniProt Q96RI1); experiment: qHTS assay to identify small molecule agonists of the farnesoid-X-receptor (FXR) signaling pathway (AID 743220; active = well fitted activation curve with a large enough effect in the signal ratio in the repeat runs, not every such curve was filed as active; the % refers to the signal ratio)
Bile acid receptor (Homo sapiens), sequence (Q96RI1 whole entry, looked up): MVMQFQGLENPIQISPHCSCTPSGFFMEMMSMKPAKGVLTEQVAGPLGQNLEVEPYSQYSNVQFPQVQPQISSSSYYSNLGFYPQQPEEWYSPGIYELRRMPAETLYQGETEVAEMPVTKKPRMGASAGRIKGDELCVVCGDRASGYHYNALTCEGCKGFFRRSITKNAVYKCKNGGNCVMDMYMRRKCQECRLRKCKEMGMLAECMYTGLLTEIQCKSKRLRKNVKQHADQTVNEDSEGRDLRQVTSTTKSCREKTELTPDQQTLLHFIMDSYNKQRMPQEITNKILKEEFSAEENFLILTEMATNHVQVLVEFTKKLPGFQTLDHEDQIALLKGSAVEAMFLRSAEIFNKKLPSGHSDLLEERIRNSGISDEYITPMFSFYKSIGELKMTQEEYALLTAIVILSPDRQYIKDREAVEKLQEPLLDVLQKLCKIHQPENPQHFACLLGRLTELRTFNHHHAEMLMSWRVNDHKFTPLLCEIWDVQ
In short: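 FXR-UAS-bla HEK 293T cells carrying a UAS-driven beta-lactamase reporter were plated for 5 h at 37C/5% CO2, then exposed to DMSO-dissolved Tox21 10K compounds for 16 h at 37C. A LiveBLAzer B/G FRET substrate was loaded for 2 h at room temperature before fluorescence reading.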

[4] = qHTS assay to identify small molecule agonists of the vitamin D receptor (VDR) signaling pathway - cell viability counter screen (AID 743224); note: nearly all actives have a fitted effect of over 50% in size; note: potency is the fitted concentration of half-maximal effect
In short: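 In parallel with the bla FRET readout, cytotoxicity toward VDR-bla cells after 16 h compound exposure was assessed by CellTiter-Glo, with luminescence recorded after a 30 min room-temperature incubation.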

[5] = qHTS assay to identify small molecule antagonists of the vitamin D receptor (VDR) signaling pathway - cell viability counter screen (AID 743225); note: nearly all actives have a fitted effect of over 50% in size; note: potency is the fitted concentration of half-maximal effect
In short: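 Luminescent cell viability (CellTiter-Glo) in VDR-bla HEK 293T cells after 16 h compound exposure at 37C in the presence of 3 nM final 1-alpha,25-dihydroxy vitamin D3.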

[6] = qHTS assay to identify small molecule agonists of the NFkB signaling pathway - cell viability counter screen (AID 1159515; calls by dose curve; note: nearly all actives have a fitted effect of over 55% in size; note: potency is the fitted concentration of half-maximal effect)
In short: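 Plate 2,000 NFkB-bla ME-180 cells/well; incubate overnight. Add compounds, 5 hr at 37 C. Add FRET substrate, 1.5 hr RT. Add CellTiter-Glo, 30 min RT; read luminescence.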

[7] = qHTS assay to identify small molecule agonists of the endoplasmic reticulum stress response signaling pathway - cell viability counter screen (AID 1159517; calls by dose curve; note: nearly all actives have a fitted effect of over 50% in size; note: potency is the fitted concentration of half-maximal effect)
In short: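 After overnight attachment, ESRE-bla HeLa cells were treated with Tox21 library compounds for 5 hr. CellTiter-Glo luminescence, read 30 min post-addition at room temperature, reported viability.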

[8] = qHTS assay to identify small molecule antagonists of the retinoid-related orphan receptor gamma (ROR-gamma) signaling pathway - cell viability counter screen (AID 1159520); note: nearly all actives have a fitted effect of over 50% in size; note: potency is the fitted concentration of half-maximal effect
In short: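 Cytotoxicity was read from cellular ATP (CellTiter-Glo luminescence) after 16 hr at 37 C with 1 uM doxycycline induction. The inducer was added 2 hr after compound transfer to Tet-on ROR gamma CHO cells.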

[9] = molecular target: Nuclear receptor ROR-gamma (Homo sapiens) (UniProt P51449); experiment: qHTS assay to identify small molecule antagonists of the retinoid-related orphan receptor gamma (ROR-gamma) signaling pathway (AID 1159521; note: nearly all actives have a fitted effect of over 50% in size; note: potency is the fitted concentration of half-maximal effect)
In short: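 CHO cells expressing RORγ under a TET-on promoter, luciferase under RORE control. Dox 1 uM final, 16 h; compounds added 2 h prior. Luminescence decrease measured.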

[10] = qHTS assay to identify small molecule agonists of the RXR signaling pathway - cell viability counter screen (AID 1159529); note: nearly all actives have a fitted effect of over 50% in size; note: potency is the fitted concentration of half-maximal effect
In short: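 Same-well viability check after the LiveBLAzer FRET read: CellTiter-Glo added, luminescence measured after 30 min at room temperature. Reporter HEK 293T cells had been treated with compounds for 16 hr following a 5 hr preincubation.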

[11] = qHTS assay to identify small molecule agonists of the farnesoid-X-receptor (FXR) signaling pathway - cell viability counter screen (AID 743218); note: nearly all actives have a fitted effect of over 45% in size; note: potency is the fitted concentration of half-maximal effect
In short: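 Readout: CellTiter-Glo luminescence, 30 min RT, multiplexed after the FXR-bla FRET reading. HEK 293T FXR-UAS-bla cells received compound 5 h post-plating and were incubated 16 h at 37 C.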

[12] = qHTS assay to identify small molecule antagonists of the farnesoid-X-receptor (FXR) signaling pathway - cell viability counter screen (AID 743221; active = well fitted cell-killing curve with a large enough effect in the repeat runs, not every such curve was filed as active; note: nearly all actives have a fitted effect of over 50% in size; note: potency is the fitted concentration of half-maximal effect)
In short: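 In GeneBLAzer FXR-UAS-bla HEK 293T cells stimulated with 50 uM chenodeoxycholic acid (final), compounds acted for 16 h at 37 C. Viability was assessed afterwards by CellTiter-Glo luminescence.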

[13] = qHTS assay to identify small molecule agonists of the AP-1 signaling pathway - cell viability counter screen (AID 1159525; calls by dose curve; note: nearly all actives have a fitted effect of over 55% in size; note: potency is the fitted concentration of half-maximal effect)
In short: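 Intracellular ATP by Cell Titer Glo luminescence (30 min, RT) in the same ME-180 AP-1-bla wells after the 5 h compound exposure at 37 °C. Normalised to tetra n-octyl ammonium bromide and DMSO controls.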

[14] = qHTS assay to identify small molecule agonists of the AP-1 signaling pathway (AID 1159526; calls by dose curve)
[15] = molecular target: Retinoic acid receptor RXR-alpha (Homo sapiens) (UniProt P19793); experiment: qHTS assay to identify small molecule agonists of the RXR signaling pathway (AID 1159527; calls by dose curve; note: nearly all actives have a fitted effect of over 35% in size)
Retinoic acid receptor RXR-alpha (Homo sapiens), sequence (P19793 whole entry, looked up): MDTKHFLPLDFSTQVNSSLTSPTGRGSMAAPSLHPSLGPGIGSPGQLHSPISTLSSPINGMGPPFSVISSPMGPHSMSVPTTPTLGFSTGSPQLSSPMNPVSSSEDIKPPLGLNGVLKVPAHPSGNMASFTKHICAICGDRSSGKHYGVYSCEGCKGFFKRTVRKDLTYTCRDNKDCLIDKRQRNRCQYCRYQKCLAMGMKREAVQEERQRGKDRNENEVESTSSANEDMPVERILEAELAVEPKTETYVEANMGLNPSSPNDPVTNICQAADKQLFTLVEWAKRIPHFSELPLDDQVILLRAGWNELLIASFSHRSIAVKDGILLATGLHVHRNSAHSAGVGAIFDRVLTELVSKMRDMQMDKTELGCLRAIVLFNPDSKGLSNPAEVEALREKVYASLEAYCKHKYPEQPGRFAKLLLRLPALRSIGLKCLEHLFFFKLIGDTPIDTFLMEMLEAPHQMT
In short: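 Beta-lactamase reporter assay, agonist format. Engineered HEK 293T line, charcoal-stripped FBS at 2%, overnight (16 hr) exposure, fluorescence at 460 and 530 nm after 405 nm excitation.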

[16] = molecular target: Peroxisome proliferator-activated receptor delta (Homo sapiens) (UniProt Q03181); experiment: qHTS assay to identify small molecule agonists of the peroxisome proliferator-activated receptor delta (PPARd) signaling pathway (AID 743212; calls by dose curve;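 note: HEK293H cells with PPARd UAS beta-lactamase reporter GeneBLAzer system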)
In short: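 Steps: seed PPARd-bla HEK293H cells; incubate 5 h, 37 C, 5% CO2; add compounds in DMSO; incubate, 37 C; add LiveBLAzer B/G FRET substrate; hold 2 h at room temperature; measure fluorescence.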

[17] = molecular target: Bile acid receptor (Homo sapiens) (UniProt Q96RI1); experiment: qHTS assay to identify small molecule antagonists of the farnesoid-X-receptor (FXR) signaling pathway (AID 743217; active = well fitted inhibition curve with a large enough effect in the signal ratio in the repeat runs, not every such curve was filed as active; the % refers to the signal ratio; note: potency is the fitted concentration of half-maximal effect)
In short: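 FRET fluorescence after 2 h room-temperature LiveBLAzer loading gives the readout. Prior step: FXR-bla HEK 293T cells, seeded and incubated 5 h, received test compounds plus 50 uM final CDCA for 16 h at 37 °C.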

[18] = molecular target: Vitamin D3 receptor (Homo sapiens) (UniProt P11473); experiment: qHTS assay to identify small molecule agonists of the vitamin D receptor (VDR) signaling pathway (AID 743222; calls by dose curve)
Vitamin D3 receptor (Homo sapiens), sequence (P11473 whole entry, looked up): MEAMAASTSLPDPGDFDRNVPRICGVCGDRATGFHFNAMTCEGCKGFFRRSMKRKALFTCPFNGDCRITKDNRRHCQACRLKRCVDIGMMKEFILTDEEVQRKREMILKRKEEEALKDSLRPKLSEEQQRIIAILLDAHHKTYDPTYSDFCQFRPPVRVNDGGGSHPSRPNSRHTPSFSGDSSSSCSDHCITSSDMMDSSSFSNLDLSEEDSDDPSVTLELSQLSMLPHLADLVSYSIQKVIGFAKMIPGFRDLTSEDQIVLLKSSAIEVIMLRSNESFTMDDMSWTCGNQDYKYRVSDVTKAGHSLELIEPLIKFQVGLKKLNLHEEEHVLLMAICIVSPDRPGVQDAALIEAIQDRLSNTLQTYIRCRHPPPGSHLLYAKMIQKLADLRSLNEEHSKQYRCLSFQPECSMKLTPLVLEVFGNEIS
In short: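 Following 4 h attachment at 37C, VDR-bla cells (2,000 per well) received DMSO-dissolved compounds or controls. After 16 h incubation, LiveBLAzer B/G FRET substrate was added and fluorescence read 2 h later at room temperature.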

Measured: Potency

O=C(CCl)Nc1ccccc1
active: [2] 17.4 µM | [4] 24.5 µM | [5] 49 µM | [8] 27.3 µM | [9] 21.7 µM
inactive: [1] | [3] | [6] | [7] | [10]

[Hg+2].[I-].[I-]
active: [1] 3.47 µM | [11] 3.09 µM | [12] 3.89 µM | [5] 5.49 µM | [6] 7.76 µM | [7] 49 µM | [8] 2.17 µM | [10] 3.89 µM

CCCCCCCCCC[N+](C)(C)CCCCCCCCCC
active: [1] 19.5 µM | [11] 49 µM | [12] 54.9 µM | [4] 19.5 µM | [5] 15.5 µM | [6] 54.9 µM | [7] 54.9 µM | [9] 21.7 µM | [13] 34.7 µM | [10] 15.5 µM

CCOC(=O)CC(=O)CCl
inactive: [1] | [11] | [12] | [4] | [5] | [6] | [7] | [13] | [14] | [10]
active: [9] 48.6 µM

CCOc1cc(C(C)(C)C)ccc1C1COC(c2c(F)cccc2F)=N1 (centres undefined)
inactive: [6] | [7] | [13]
active: [1] 33.4 µM | [2] 29.7 µM | [11] 33.4 µM | [12] 29.7 µM | [9] 33.1 µM | [10] 14.9 µM

O=c1oc2ccccc2c(O)c1Cc1c(O)c2ccccc2oc1=O
inactive: [3] | [6] | [7] | [13] | [15]
active: [9] 7.5 µM

Cc1cc(N=Nc2ccccc2C)ccc1N
inactive: [1] | [2] | [11] | [3] | [12] | [5] | [6] | [7] | [9]
active: [10] 54.9 µM and 43.6 µM

C[C@]12CC[C@@H]3c4ccc(OC(=O)N(CCCl)CCCl)cc4CC[C@H]3[C@@H]1CC[C@@H]2O
inactive: [16] | [3] | [4] | [5] | [6] | [7] | [8] | [13] | [15] | [10]
active: [17] 21.1 µM

CC(C)[C@H](C(=O)O[C@H](C#N)c1cccc(Oc2ccccc2)c1)c1ccc(Cl)cc1
inactive: [16] | [1] | [12] | [5] | [6] | [7] | [8] | [13] | [10]

C[C@@H]1CC[C@@]2(OC1)O[C@H]1[C@@H](O)[C@H]3[C@@H]4CC[C@H]5C[C@@H](O[C@@H]6O[C@H](CO)[C@H](O[C@@H]7O[C@H](CO)[C@@H](O)[C@H](O[C@@H]8OC[C@@H](O)[C@H](O)[C@H]8O)[C@H]7O[C@@H]7O[C@H](CO)[C@@H](O)[C@H](O[C@@H]8O[C@H](CO)[C@@H](O)[C@H](O)[C@H]8O)[C@H]7O)[C@H](O)[C@H]6O)[C@H](O)C[C@]5(C)[C@H]4CC[C@]3(C)[C@H]1[C@@H]2C
inactive: [18]
active: [1] 4.63 µM | [11] 26.1 µM | [12] 23.2 µM | [4] 8.24 µM | [5] 5.2 µM | [6] 9.25 µM | [7] 7.34 µM | [8] 10.3 µM | [13] 11.6 µM | [10] 4.13 µM

C=CCC1=C(C)C(OC(=O)C2C(C=C(C)C)C2(C)C)CC1=O (centres undefined)
active: [11] 51.9 µM | [12] 46.3 µM | [4] 18.4 µM | [6] 58.3 µM | [7] 36.8 µM | [8] 61.1 µM | [9] 32.5 µM | [10] 58.3 µM

CCCOCC(=Nc1ccc(Cl)cc1C(F)(F)F)n1ccnc1
active: [1] 21.9 µM | [11] 17.4 µM | [12] 21.9 µM | [5] 12.3 µM | [6] 30.9 µM | [7] 34.6 µM | [8] 61.1 µM
inactive: [15]

CC(C)[C@H](C(=O)OC(C#N)c1cccc(Oc2ccccc2)c1)c1ccc(OC(F)F)cc1 (some centres undefined)
inactive: [1] | [3] | [12] | [4] | [5] | [6] | [7] | [8] | [13] | [15] | [10]

CCCCCCCCCCCCCC[P+](CCCCCC)(CCCCCC)CCCCCC (tested in a mixture with another compound)
active: [1] 11 µM | [12] 6.92 µM | [5] 2.75 µM | [6] 17.4 µM | [7] 17.4 µM | [8] 15.4 µM | [10] 9.77 µM

S=C=Nc1cccc2ccccc12
inactive: [3] | [5] | [8]
active: [4] 54.4 µM | [6] 21.7 µM | [7] 19.3 µM | [13] 24.3 µM

Nc1ccc(Cc2ccc(N)c(Cl)c2)cc1Cl
inactive: [12] | [6] | [7] | [8] | [9]

O=[N+]([O-])c1ccc2ccc3cccc4ccc1c2c34
inactive: [1] | [2] | [17] | [11] | [3] | [12] | [4] | [5] | [6] | [7] | [9] | [13] | [14]

CC(C)(O)c1cnn2c(-c3ccc(F)c(-c4c(F)cccc4C#N)c3)cnc2n1
active: [4] 27.5 µM | [9] 61.1 µM
inactive: [1] | [6] | [7]
